From article PMC9911399, “Two distinct binding modes provide the RNA-binding protein RbFox with extraordinary sequence specificity”
Where a chain is given by its changes, count along the chain named. In all, about 16,000 sequences were measured (“ka relative to ugcaugu”: median about 0.0091, highest 2% from about 0.032 on). The sample holds the highest values, similar sequences and a random draw of the others, so the mix is not that of the screen.

T1: RBFOX1 RRM (Homo sapiens, UniProt Q9NWB1 109-208)
T1 sequence: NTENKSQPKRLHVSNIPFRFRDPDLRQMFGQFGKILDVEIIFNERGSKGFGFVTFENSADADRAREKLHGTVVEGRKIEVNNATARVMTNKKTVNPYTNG

B1: UGCGAUA (DNA:RNA)
RNA: GGGAGACCGGAAUUCAGAUUGUCCUGCGAUAUUAAAUCCCGUCGUAGCCACCA
DNA 1: CAATCTGAATTCCGGTCTCCC
DNA 2: TGGTGGCTACGACGGGATT
B2: UUGAGCA (DNA:RNA)
RNA: B1 RNA with G26U, C27G, G28A, A29G, U30C
DNA 1: CAATCTGAATTCCGGTCTCCC
DNA 2: TGGTGGCTACGACGGGATT
B3: CUUUUUG (DNA:RNA)
RNA: B1 RNA with U25C, G26U, C27U, G28U, A29U, A31G
DNA 1: CAATCTGAATTCCGGTCTCCC
DNA 2: TGGTGGCTACGACGGGATT
B4: UCAACCU (DNA:RNA)
RNA: B1 RNA with G26C, C27A, G28A, A29C, U30C, A31U
DNA 1: CAATCTGAATTCCGGTCTCCC
DNA 2: TGGTGGCTACGACGGGATT
B5: UACCUGU (DNA:RNA)
RNA: B1 RNA with G26A, G28C, A29U, U30G, A31U
DNA 1: CAATCTGAATTCCGGTCTCCC
DNA 2: TGGTGGCTACGACGGGATT
B6: AGGGCGU (DNA:RNA)
RNA: B1 RNA with U25A, C27G, A29C, U30G, A31U
DNA 1: CAATCTGAATTCCGGTCTCCC
DNA 2: TGGTGGCTACGACGGGATT
B7: GUUUUGU (DNA:RNA)
RNA: GGGAGACCGGAAUUCAGAUUGUCCGUUUUGUUUAAAUCCCGUCGUAGCCACCA
DNA 1: CAATCTGAATTCCGGTCTCCC
DNA 2: TGGTGGCTACGACGGGATT
B8: AAUCCAC (DNA:RNA)
RNA: B7 RNA with G25A, U26A, U28C, U29C, G30A, U31C
DNA 1: CAATCTGAATTCCGGTCTCCC
DNA 2: TGGTGGCTACGACGGGATT
B9: CUGUGCA (DNA:RNA)
RNA: B7 RNA with G25C, U27G, U29G, G30C, U31A
DNA 1: CAATCTGAATTCCGGTCTCCC
DNA 2: TGGTGGCTACGACGGGATT
B10: GGUGCAU (DNA:RNA)
RNA: B7 RNA with U26G, U28G, U29C, G30A
DNA 1: CAATCTGAATTCCGGTCTCCC
DNA 2: TGGTGGCTACGACGGGATT
B11: UGCAUUG (DNA:RNA)
RNA: B1 RNA with G28A, A29U, A31G
DNA 1: CAATCTGAATTCCGGTCTCCC
DNA 2: TGGTGGCTACGACGGGATT
B12: UGCAGCA (DNA:RNA)
RNA: B1 RNA with G28A, A29G, U30C
DNA 1: CAATCTGAATTCCGGTCTCCC
DNA 2: TGGTGGCTACGACGGGATT
B13: UGCAUUA (DNA:RNA)
RNA: B1 RNA with G28A, A29U
DNA 1: CAATCTGAATTCCGGTCTCCC
DNA 2: TGGTGGCTACGACGGGATT
B14: GGGUGCA (DNA:RNA)
RNA: B7 RNA with U26G, U27G, U29G, G30C, U31A
DNA 1: CAATCTGAATTCCGGTCTCCC
DNA 2: TGGTGGCTACGACGGGATT
B15: UGCUGCA (DNA:RNA)
RNA: B1 RNA with G28U, A29G, U30C
DNA 1: CAATCTGAATTCCGGTCTCCC
DNA 2: TGGTGGCTACGACGGGATT
B16: UGGUGCA (DNA:RNA)
RNA: B1 RNA with C27G, G28U, A29G, U30C
DNA 1: CAATCTGAATTCCGGTCTCCC
DNA 2: TGGTGGCTACGACGGGATT
B17: UCCUGCA (DNA:RNA)
RNA: B1 RNA with G26C, G28U, A29G, U30C
DNA 1: CAATCTGAATTCCGGTCTCCC
DNA 2: TGGTGGCTACGACGGGATT

Target: T1, RBFOX1 RRM
Experiment: EMSA; HiTS-Eq, 1 nM pool, 10 min; buffer printed only for the single-RNA assays: 10 mM Tris pH 7.5, 150 mM NaCl, 3.4 mM EDTA, 0.001% NP-40, 30 C
Settings: tags: His6 N-terminal (pET28a); label: 5' 32P
In short: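 A pool of RNA with 7 randomized nucleotides, 5′-radiolabelled and with DNA-annealed flanks, was equilibrated at 1 nM for 10 min in 50 µL with purified RbFox RRM, wild type or mutant, across increasing protein concentrations. Free RNA was separated by 8% native PAGE, excised, reverse-transcribed, barcoded by PCR and sequenced. Relative association constants were obtained from read-count changes of each RNA species versus the control reaction and normalised to the cognate motif.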

Row | Binder | binding signal
1 | B1 | 0.017 KA relative to UGCAUGU
2 | B2 | 0.0174 KA relative to UGCAUGU
3 | B3 | 0.0263 KA relative to UGCAUGU
4 | B4 | 0.00233 KA relative to UGCAUGU
5 | B5 | 0.0129 KA relative to UGCAUGU
6 | B6 | 0.0222 KA relative to UGCAUGU
7 | B7 | 0.0195 KA relative to UGCAUGU
8 | B8 | 0.000933 KA relative to UGCAUGU
9 | B9 | 0.0239 KA relative to UGCAUGU
10 | B10 | 0.0241 KA relative to UGCAUGU
11 | B11 | 0.0355 KA relative to UGCAUGU
12 | B12 | 0.0136 KA relative to UGCAUGU
13 | B13 | 0.0146 KA relative to UGCAUGU
14 | B14 | 0.0415 KA relative to UGCAUGU
15 | B15 | 0.0343 KA relative to UGCAUGU
16 | B16 | 0.0327 KA relative to UGCAUGU
17 | B17 | 0.0135 KA relative to UGCAUGU
